The list is not random: actives were taken first. Their share in the collection is about 1.6%.
NALP1 inh = NALP1 inflammasome inhibitors in reconstituted yeast, colorimetric, S. cerevisiae, triplicate retest; hit rate 0.61% among 280,000; inhibition, % at 10 µM; S. cerevisiae NALP1/ASC/caspase-1 growth, X-gal OD620, 72 h; in the data active = inhibition mostly above about 24%, no sharp cut-off; inactive = mostly below about 32%
NLRP3 yeast inh = NALP3 inflammasome inhibitors in reconstituted yeast, primary screen, luminescence, uHTS; Yeast reconstituted NLRP3/ASC/caspase-1, beta-gal luminescence, 24 h; inhibition, % at 10 µM; hit rate 0.39% among 330,000; AID 2825, 2010;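 active = inhibition of 50% or more; inactive = inhibition below 50%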
PERK inh = block of dimerizer-induced PERK translation repression, primary screen, PERK inhibitor project, CHO PERK-DD cells, SEAP luminescence, HTS; Eukaryotic translation initiation factor 2-alpha kinase 3 (Homo sapiens), Q9NZJ5; CHO PERK-DD fusion, SEAP luminescence translation reporter; inhibition, % at 5.6 µM; hit rate 0.17% among 220,000; AID 1416, 2008;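 active = inhibition above the mean inhibition of all tested compounds plus 3 SD, set separately per screening campaign, cut at about 2.9% in these data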;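 note: PERK kinase domain activated by AP20187 dimerizer at 100 nM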
CR mimetic SO = reduction of superoxide in aged yeast, primary screen, HTS; S. cerevisiae aged cells, superoxide DHE fluorescence; stronger effect = lower value; AID 2690, 2010; superoxide response (% of plate mean), % at 10 µM; hit rate 0.18% among 330,000;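 active = superoxide response under a set limit, about three screen SD below normal, cut at about 65% in these data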;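 note: yeast aged for seven days with compound at 30 °C before DHE staining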
Rce1 inh = yeast Rce1p protease inhibitors, primary screen, biochemical, fluorescence, cell-free homogeneous | CAAX prenyl protease 2 (Saccharomyces cerevisiae (strain ATCC 204508 / S288c)), Q03530 | yeast membranes, quenched prenylated peptide cleavage fluorescence | calls only | hit rate 0.27% among 290,000;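 active = fall in fluorescence gain of 50% or more versus controls, with final raw signal at or below 3038400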
Target sequence (Q03530 whole entry, looked up): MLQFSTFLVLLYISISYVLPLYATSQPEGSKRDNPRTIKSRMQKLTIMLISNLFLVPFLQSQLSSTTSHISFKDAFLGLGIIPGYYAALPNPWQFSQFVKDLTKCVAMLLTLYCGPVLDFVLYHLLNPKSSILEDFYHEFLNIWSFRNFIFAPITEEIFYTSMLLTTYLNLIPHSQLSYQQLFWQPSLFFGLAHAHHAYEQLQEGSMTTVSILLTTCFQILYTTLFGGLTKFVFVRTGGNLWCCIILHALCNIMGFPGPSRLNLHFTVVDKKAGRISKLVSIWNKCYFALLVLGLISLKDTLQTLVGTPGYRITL
V-ATPase pH = regulators of yeast V-ATPase proton pumping, primary screen, pHLuorin cytosolic pH fluorescence. hit rate 0.37% among 350,000. S. cerevisiae. AID 504577, 2011. response, % at 10 µM; in the data active = response mostly above about 7.3%, no sharp cut-off; inactive = mostly below about 5.4%; note: actives read high
Numbers stand for hits; - = inactive; . = not tested or not shown; + = active, no number.

SMILES | NALP1 inh | NLRP3 yeast inh | PERK inh | CR mimetic SO | Rce1 inh | V-ATPase pH
O=C(C[n+]1cc2ccccc2c2ccccc21)c1ccccc1 | - | - | - | - | + | -
COc1ccc(-n2cc(CNCc3cccnc3)c(-c3cccc(F)c3)n2)cc1 | - | - | - | - | - | -
Cc1ccc(C(=O)ONc2ccc(N=NC(=O)c3ccccc3O)cc2)cc1 | 42 | - | - | - | - | -
CC(=O)Nc1ccc(C(=O)N/N=C/c2cc(Br)cc(Br)c2O)cc1 | - | - | - | - | - | -
CCC(C)[C@@H](C(=O)NCC1CCC(C(=O)O)CC1)n1nnc2ccccc2c1=O (stereo partly specified) | - | - | 2.9 | - | - | -
CN1CCC(Oc2ccc(Sc3ccccc3)cc2)CC1 | 48.9 | - | - | - | - | -
CN(Cc1ccc(Cl)cc1Cl)C(=O)C1CC(=O)N(Cc2ccco2)C1 (stereo unspecified) | . | . | . | . | . | -
CCOCc1nc(N)nc(N)c1-c1cccc(Cl)c1 | . | . | . | . | . | -
Cc1cc(-c2nnc(SCC(=O)Nc3ccccc3C(F)(F)F)o2)c(C)n1-c1ccccc1 | 44 | - | - | - | - | -
CC(C)C1C(=O)N(Cc2cn(Cc3ccco3)nn2)CCS(=O)(=O)N1Cc1ccc(-c2ccc(Cl)c(Cl)c2)cc1 (stereo unspecified) | . | . | . | . | . | -
CCn1nnnc1SCC(=O)N1CCCc2ccccc21 | - | - | - | - | - | 24
CCOc1ccc(Cl)cc1S(=O)(=O)n1cnc2cc(C)c(C)cc21 | 41.2 | - | - | - | - | -
COc1ccc2[nH]c(C(=O)NCCCn3ccnc3)cc2c1 | - | - | . | - | + | -
CN1OC[C@@H]2CN(C(=O)C(C)(C)C)[C@H](c3cccc(Oc4ccccc4)c3)C[C@@H]21 | . | . | . | . | . | -
C[C@H](CO)N1C[C@H](C)[C@H](CN(C)Cc2ccncc2)Oc2ncc(Br)cc2C1=O | . | . | . | . | . | -
CC1CN(C(=O)COC(=O)c2cncc(Br)c2)CC(C)O1 (stereo unspecified) | . | . | . | . | . | -
Cc1cc(C)c(NC2=NS(=O)(=O)c3ccccc32)c(C)c1 | - | - | 3.6 | - | - | -
CCN(C(=O)c1ccc(NC(=O)C2CCCCC2C(=O)O)cc1)c1ccccc1 (stereo unspecified) | . | . | . | . | . | -
Cc1cnc(NC(=O)c2cccs2)s1 | 34 | - | . | - | - | -
CCC(C)c1ccc(O)c(NC(=S)NC(=O)c2cccs2)c1 (stereo unspecified) | . | . | . | . | . | -
COc1ccccc1-c1nnc(N)s1 | - | - | - | - | + | -
CC(C)=CCC/C(C)=C/CNC(=O)C[C@H]1C[C@H](C(=O)N2CCOCC2)[C@@]2(CCC3CCCC3)c3[nH]c4cc(CCC(=O)N(C)C)ccc4c3CCN2C1=O | . | . | . | - | . | -
CC1=C(C(=O)OCCc2ccccc2)C(c2ccsc2)NC(=O)N1C (stereo unspecified) | - | - | - | - | - | 22.8
Cc1ccc(S(=O)(=O)N2CCN(C(=O)COC(=O)COc3ccccc3)CC2)cc1 | 29 | - | - | - | - | -
C[C@H](CO)N1C[C@H](C)[C@@H](CN(C)S(=O)(=O)c2cccs2)OCc2cnnn2CCCC1=O | . | . | . | . | . | -
SMILES | NALP1 inh | NLRP3 yeast inh | PERK inh | CR mimetic SO | Rce1 inh | V-ATPase pH
CCCCC1(C)OC(=O)C(=Cc2ccc(-c3ccc(Cl)c(C(=O)O)c3)o2)C(=O)O1 (stereo unspecified) | - | - | - | 63.1 | - | -
COc1ccc(OC)c(N(CCN2C(=O)c3ccccc3C2=O)C(=O)CCl)c1 | . | . | . | . | . | -
Cc1[nH]n(-c2ccccc2)c(=O)c1N=Nc1ccc2c(c1)OCO2 | - | - | - | - | - | -
COCCn1c(SCC(=O)NCc2ccccc2)nc2ccccc21 | - | - | . | - | - | -
Cc1nc2c(C(=O)N3CCN(C)CC3)cnn2c(C)c1Cc1ccc(Cl)cc1 | - | - | - | - | + | -
O=C(NCCNCCO)C1(C(F)(F)F)C/C(=C\Cc2ccccc2)CCCO1 (stereo unspecified) | . | - | . | - | - | -
CC(C)NCC(O)Cn1c2c(c3ccccc31)CCc1c-2cnn1-c1ccccc1 (stereo unspecified) | 22 | - | - | - | - | -
CC(C)c1nnc(NC(=O)COc2ccc3c(c2)OCO3)s1 | 30 | - | . | - | . | -
COc1ccc(-c2[nH]ncc2CN(C)CCN2CCOCC2)cc1F | - | - | 3.0 | - | . | -
O=C(Nc1ccccc1N1CCOCC1)C1CCN(S(=O)(=O)c2ccc(F)cc2)CC1 | - | - | - | - | + | -
COc1ccccc1NC(=O)COc1ccc(/C=N/NC(=O)CSCc2ccc(Cl)cc2)cc1 | - | - | 3.3 | - | - | -
Cc1ccc(NC(=O)COC(=O)c2cccc(S(=O)(=O)N3CCCCCC3)c2)cc1 | . | . | . | . | . | -
Cc1ccc(/C=C/C(=O)Nc2cc(S(=O)(=O)N3CCOCC3)ccc2N2CCOCC2)cc1 | . | - | . | 62 | . | -
COC(=O)C1CCC(=O)N1C(c1ccc(OC)cc1)c1cc(OC)c(OC)c(OC)c1 (stereo unspecified) | . | . | . | . | . | -
O=C(COc1ccc2ccc(=O)oc2c1)NCCc1c[nH]c2ccc(F)cc12 | - | - | . | - | + | -
O=c1c(-c2ccccc2)coc2c(CN3CCCC3)c(O)ccc12 | - | - | - | - | + | -
O=C(Nc1ccc(Cl)cc1)Nc1cc([N+](=O)[O-])ccc1F | - | - | - | - | - | -
COC(=O)C1=C(C(=O)OC)C2C=CC1C1C(OC(C)=O)C(OC(C)=O)C21 (stereo unspecified) | . | . | . | . | . | -
C[C@H](O)[C@@H]1C(=O)N2CCc3ccc(N4CCN(C)CC4)cc3[C@@H]2C[C@@H]1N(C)C(=O)c1cccnc1 | . | . | . | . | . | -
CCCCCCc1c(O)nc(SCC(=O)O)[nH]c1=O | 33 | . | . | - | - | -
O=C1c2ccccc2CCC12OC2c1ccncc1 (stereo unspecified) | . | . | . | . | . | -
OCC#CCSc1nnc(-c2ccncc2)o1 | 31 | - | - | - | - | -
Cc1cccc2sc(N(CCCN(C)C)C(=O)c3ccco3)nc12 | - | - | - | - | - | -
Cc1ccc(N2CCN(CC(O)COc3ccc([N+](=O)[O-])cc3)CC2)cc1 (stereo unspecified) | - | - | - | - | - | -
COc1cc(S(=O)(=O)N2CCN(Cc3cccs3)CC2)ccc1NC(C)=O | . | - | . | - | . | -
C[C@@H]1CN([C@@H](C)CO)C(=O)c2cc(Br)cnc2O[C@H]1CN(C)S(=O)(=O)c1cccs1 | . | . | . | . | . | -
Cc1ccc(C(=O)NNC(=O)Cc2nc3nc(C)cc(C)n3n2)cc1 | - | - | . | - | - | -
CN(C(=O)c1cccc(NC(=O)Cc2ccc(NC(=O)C3CCN(C(=O)c4ccccc4)CC3)cc2)c1)C1CCCCC1 | . | . | . | . | . | -
CCC1(C(=O)OC)NC(c2ccco2)C2C(=O)N(c3ccccc3)C(=O)C21 (stereo unspecified) | - | - | - | - | - | 14.8
COc1ccc2[nH]c(C(=O)N(Cc3ccccn3)Cc3ccccn3)cc2c1 | . | - | - | - | - | 36.9
